Assay outcomes: PubChem BioAssay, several laboratories
Ba/F3 V617F tox – loss of viability in JAK2V617F-driven Ba/F3 cells. Ba/F3 EpoR-JAK2V617F viability, ATP luminescence. inhibition, % at 5.6 µM. 220,000 tested, 1.1% active;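 active means inhibition above the campaign mean plus 3 SD over all tested compounds, cut at about 24% in these data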;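 further: cytokine-independent growth of Ba/F3 cells driven by EpoR plus mutant JAK2; 0% = DMSO-treated cells and 100% = JAK inhibitor I control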
aSyn UTR inh – MLPCN primary screen, SNCA 5' untranslated region. alpha-synuclein 5'UTR reporter, inhibitor activity. inhibition, % (tested at 7.5 µM). 300,000 tested, 0.82% active. AID 1813; in the data active means inhibition above about 60%;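 further: H4 neuroglioblastoma cells stably carrying SNCA 5'UTR luciferase fusion; 0% = DMSO wells and 100% = positive control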
BaF3 tox – counter-screen for JAK2V617F inhibitors: parental Ba/F3 viability inhibitors; CellTiter-Glo ATP luminescence; inhibition, % at 5.6 µM; 220,000 tested, 1.1% active;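 active means inhibition above a per-campaign cutoff, the mean inhibition of all tested compounds plus 3 SD, cut at about 27% in these data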;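 further: 0% = DMSO wells and 100% = JAK Inhibitor I control wells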
KLF5 inh – inhibitors of KLF5 expression; 290,000 tested, 0.23% active; inhibition, % at 5 µM; DLD-1 KLF5 promoter-luciferase reporter, luminescence;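 active means inhibition above a per-plate limit of that plate's mean compound inhibition plus 3 SD, cut at about 60% in these data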;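 further: 0% = DMSO wells and 100% = LY294002 at 200 µM; higher means less KLF5 promoter-driven luciferase light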
APP transl inh – APP translation inhibition; SH-SY5Y APP 5'UTR-luciferase reporter, luminescence; inhibition, % at 2 µM; 190,000 tested, 0.82% active;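 active means inhibition above a set limit, derived from the sample mean plus 3 SD, cut at about 45% in these data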
IEC-6 cytotox – counter-screen for KLF5 inhibitors: cytotoxicity in IEC-6 cells | IEC-6 cytotoxicity, luminescence viability | inhibition, % at 5 µM | 290,000 tested, 0.78% active; in the data active means inhibition above about 22%;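 further: 0% = plate median of test compound wells and 100% = cytotoxic reference compound wells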
* = called active by the depositor. A selection: hits, their analogues and other compounds. The true share with any hit is near 2.2%.

`O=C(Cc1ccccc1)NNC(=S)NC(=O)c1cccs1` gave Ba/F3 V617F tox -3, aSyn UTR inh 75*, BaF3 tox -1, KLF5 inh 1 and IEC-6 cytotox -1.
Screening CN(/N=C/c1cc(Br)cc(Br)c1O)c1cccc(C(F)(F)F)n1 returned aSyn UTR inh 70*, KLF5 inh -2 and IEC-6 cytotox 9.
Screening O=C(c1c[nH]c(C(=O)N2CCN(c3ccccc3F)CC2)c1)c1cccc(Cl)c1Cl returned Ba/F3 V617F tox 1, aSyn UTR inh 43, BaF3 tox 12, KLF5 inh -17, APP transl inh 57* and IEC-6 cytotox -4.
O=C1CC(NS(=O)(=O)c2cccnc2)CN1c1ccc(Cl)cc1 (stereo unspecified) was read as aSyn UTR inh 8.
`CCOc1ccc(S(=O)(=O)n2cnc3cc(C)c(C)cc32)cc1` gave Ba/F3 V617F tox 40*, aSyn UTR inh 0, BaF3 tox 50*, KLF5 inh -26, APP transl inh 3 and IEC-6 cytotox 8.
`Cc1c(CCC(=O)NCC(=O)NCC(=O)O)c(=O)oc2cc3oc4c(c3cc12)CCCC4` gave aSyn UTR inh -3, KLF5 inh 3 and IEC-6 cytotox 4.
For O=C1c2ccccc2NC(c2ccccc2)N1Cc1ccccc1 (stereo unspecified) the results were aSyn UTR inh -17.
For O=C(NCCc1ccccc1)C1CC(=O)N(C2CCCC2)C1 (stereo unspecified) the results were aSyn UTR inh -3, KLF5 inh -3 and IEC-6 cytotox 4.
CC(=O)O[C@@]12CO[C@@H]1C[C@H](O)[C@@]1(C)C(=O)[C@H](O)C3=C(C)[C@@H](OC(=O)[C@H](O)[C@@H](NC(=O)OC(C)(C)C)c4ccccc4)C[C@](O)([C@@H](OC(=O)c4ccccc4)[C@H]21)C3(C)C was read as Ba/F3 V617F tox 73*, aSyn UTR inh 72*, BaF3 tox 62*, KLF5 inh 68* and IEC-6 cytotox 87*.
Screening Cc1ccc(CSc2nnc(SCC(=O)N/N=C/c3ccc(C(=O)O)cc3)s2)cc1 returned Ba/F3 V617F tox -2, aSyn UTR inh 70*, BaF3 tox -5, KLF5 inh -5 and IEC-6 cytotox 2.
CNC(=O)CSc1nnc(C2CC2)n1-c1ccccc1 was read as Ba/F3 V617F tox 3, aSyn UTR inh 13, BaF3 tox 6, KLF5 inh 8, APP transl inh -9 and IEC-6 cytotox 0.
Screening COc1ccc(-n2c(-c3ccc(Br)cc3)nc(=S)c3c2CCCC3)cc1 returned Ba/F3 V617F tox -3, aSyn UTR inh -49, BaF3 tox 4, KLF5 inh -11, APP transl inh 8 and IEC-6 cytotox -1.
`C/C(CCC(C)C)=N\NC(=O)COc1ccccc1-c1ccccc1` gave Ba/F3 V617F tox -3, BaF3 tox 1, KLF5 inh 25, APP transl inh 94* and IEC-6 cytotox 20.
For O=C(NC1=C(Nc2ccc(F)cc2)C(=O)c2ccccc2C1=O)c1ccc(Cl)cc1 the results were Ba/F3 V617F tox -3, aSyn UTR inh -57, BaF3 tox -1, KLF5 inh 0, APP transl inh 5 and IEC-6 cytotox 4.
COc1ccc(C#Cc2ccc3c(=O)c4ccccc4n(C)c3c2)cc1 was read as aSyn UTR inh -53, KLF5 inh -14 and IEC-6 cytotox 0.
Screening COc1ccc(S(=O)(=O)N2CCCC2CNC(=O)C(=O)Nc2ccc(C)cc2)cc1 (stereo unspecified) returned aSyn UTR inh 14.
Screening COc1cccc(C(=O)Oc2c(Br)cc(Br)cc2/C=N/NC(=O)c2cc(C)[nH]n2)c1 returned Ba/F3 V617F tox 5, aSyn UTR inh 64*, BaF3 tox 8, KLF5 inh 51, APP transl inh 45* and IEC-6 cytotox 41*.
For O=C(COC(=O)c1ccccc1C(=O)c1ccc(Cl)c([N+](=O)[O-])c1)NC1CC1 the results were Ba/F3 V617F tox -2, aSyn UTR inh -23, BaF3 tox -5, KLF5 inh -10, APP transl inh 48* and IEC-6 cytotox -7.
For Cc1cc(NC(=O)c2cncc(Br)c2)ccc1NC(=O)c1cc2ccccc2o1 the results were aSyn UTR inh 78*, KLF5 inh -5 and IEC-6 cytotox 12.
`CC1CN(S(=O)(=O)c2ccc(C(=O)NCCCn3ccnc3)cc2)CC(C)O1` (stereo unspecified) gave Ba/F3 V617F tox -2, aSyn UTR inh 105*, BaF3 tox 0, KLF5 inh -23, APP transl inh 18 and IEC-6 cytotox -4.
`C/C(=N\Nc1nc(-c2ccccc2O)nc2ccccc12)c1ccccc1` gave Ba/F3 V617F tox -2, aSyn UTR inh -91, BaF3 tox 3, KLF5 inh -50, APP transl inh -13 and IEC-6 cytotox -4.
For COc1ccc(C2=Nn3c(nnc3-c3ccco3)SC2)cc1OC the results were Ba/F3 V617F tox 13, aSyn UTR inh 79*, BaF3 tox 0, KLF5 inh -39, APP transl inh -4 and IEC-6 cytotox 7.
`CCOC(=O)c1c(C)nc2sc(C(N)=O)c(N)c2c1-c1ccc(OC)cc1` gave Ba/F3 V617F tox -4, aSyn UTR inh 17, BaF3 tox -1, KLF5 inh -13, APP transl inh 64* and IEC-6 cytotox 0.
For Fc1ccc(N2CCN(Cc3cn[nH]c3-c3ccccc3)CC2)cc1 the results were Ba/F3 V617F tox 2, aSyn UTR inh 3, BaF3 tox -1, KLF5 inh 4 and IEC-6 cytotox 8.
Screening COc1ccc(-n2cc(CN3CCCC3)c(-c3cccc(F)c3)n2)cc1 returned Ba/F3 V617F tox -2, aSyn UTR inh -25, BaF3 tox 1, KLF5 inh -21, APP transl inh -5 and IEC-6 cytotox 8.
Screening COc1cccc(N2CCN(c3ncnc4c3[nH]c3ccc(F)cc34)CC2C)c1 (stereo unspecified) returned Ba/F3 V617F tox 63*, aSyn UTR inh 47, BaF3 tox 53*, KLF5 inh 57, APP transl inh 27 and IEC-6 cytotox 36*.
O=C1NNC(c2ccccc2)=N/C1=C\c1ccco1 was read as Ba/F3 V617F tox -1, aSyn UTR inh 24, BaF3 tox 0, KLF5 inh -12 and IEC-6 cytotox -5.
For COc1cc(/C=N/NC(=O)CNc2n[nH]c(=O)[nH]c2=O)ccc1O the results were Ba/F3 V617F tox 2, aSyn UTR inh -18, BaF3 tox 8, KLF5 inh -33, APP transl inh 15 and IEC-6 cytotox -6.
`C(#Cc1ccccc1)C[N+]1(CC#Cc2cccc3ccccc23)CCCC1` gave Ba/F3 V617F tox 97*, aSyn UTR inh 3, BaF3 tox 81*, KLF5 inh -10, APP transl inh -8 and IEC-6 cytotox 7.
For CN1C=CC(=C2C(=O)c3ccccc3C2=O)C=C1 the results were Ba/F3 V617F tox 4, aSyn UTR inh 14, BaF3 tox 2, KLF5 inh -122, APP transl inh -102 and IEC-6 cytotox 9.
COc1cc(C(=O)NC(=S)N(CCc2ccccc2)CCc2ccccc2)cc(OC)c1OC was read as Ba/F3 V617F tox 0, aSyn UTR inh 69*, BaF3 tox 0, KLF5 inh -4, APP transl inh 6 and IEC-6 cytotox 6.
Screening O=Cc1cc2ccccc2nc1SCc1ccc(Cl)cc1 returned Ba/F3 V617F tox 3, aSyn UTR inh 95*, BaF3 tox 3, KLF5 inh -4, APP transl inh 3 and IEC-6 cytotox 0.
